Assay outcomes (PubChem BioAssay)
Compounds with a hit are over-represented: about 4.5% of the library has one in this group of screens.
GDH-TPI counter: counter-screen for M. tuberculosis FBA inhibitors: GDH-TPI coupled enzymes; GDH-TPI coupled enzyme counterscreen, NADH absorbance; inhibition, % at 4.8 µM; 1.2% of 360,000 active; AID 588335; in the data active = inhibition above about 30%;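 note: 0% = DMSO wells and 100% = wells lacking the enzyme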
PfHsp40 yeast: rescue of PfHsp40-mediated yeast toxicity | S. cerevisiae expressing PfHsp40, growth rescue, ATP luminescence | growth rescue, % at 12.5 µM | 0.68% of 340,000 active; in the data active = growth rescue above about 28%, passing the limit was not always enough;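 note: yeast W303a lacking pdr1 and pdr3 grown in galactose medium; growth measured after three days at 30 °C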
BJeLR lethal: BJeLR cell viability loss; inhibition, % (no concentration beside the values); 0.17% of 300,000 active; BJeLR (HRASV12) viability, CellTiter-Glo ATP luminescence, 48 h; in the data active = inhibition above about 50%
Mtb FBA inh: inhibitors of M. tuberculosis fructose-bisphosphate aldolase. inhibition, % at 1 µM. AID 588726. 2.3% of 360,000 active. purified M. tuberculosis FBA, fluorescence read-out; in the data active = inhibition above about 27%;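 note: 0% = vehicle and 100% = reference inhibitor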
Target sequence (P9WQA3 whole entry, looked up): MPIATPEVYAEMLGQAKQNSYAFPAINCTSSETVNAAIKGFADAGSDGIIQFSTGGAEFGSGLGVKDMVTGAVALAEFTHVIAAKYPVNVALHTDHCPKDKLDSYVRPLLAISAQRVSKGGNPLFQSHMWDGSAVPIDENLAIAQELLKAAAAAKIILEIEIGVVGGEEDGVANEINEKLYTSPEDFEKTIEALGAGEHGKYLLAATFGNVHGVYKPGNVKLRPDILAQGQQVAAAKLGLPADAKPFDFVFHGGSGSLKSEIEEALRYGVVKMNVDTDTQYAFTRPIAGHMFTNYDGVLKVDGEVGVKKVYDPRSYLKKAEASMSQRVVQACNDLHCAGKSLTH
PrPC surface inh: reduces human prion protein on the cell surface; P04156; cell surface PrPC, TR-FRET read-out; inhibition, % at 13.8 µM; 0.43% of 370,000 active; in the data active = inhibition above about 24%; note: 0% = median of the test wells and 100% = reference compound wells
PrP UTR inh: inhibition of PrP 5' UTR reporter expression. cell-based PrP 5' UTR mRNA reporter, plate reader. inhibition, % (concentration not given with the values). 0.35% of 340,000 active. AID 488862; in the data active = inhibition above about 52%; note: 0 = median of the neutral control wells
Active calls of the source: *; ? = inconclusive; · = no result given; + = active, no number.

SMILES	GDH-TPI counter	PfHsp40 yeast	BJeLR lethal	Mtb FBA inh	PrPC surface inh	PrP UTR inh
CCOc1ccccc1N(C(=O)c1snc(C(N)=O)c1N)C(CC)C(=O)NC1CCCC1 (stereo unspecified)	17	2	-5	-2	-5	6
CCOC(=O)CN1C(=O)N[C@@H](c2cccc(F)c2)C(C(=O)OC)=C1C	-3	40*	-2	1	2	-20
O=C1NC(=O)C(=Cc2ccco2)S1	38*	-1	·	1	-4	-13
FC(F)(F)c1cc(CCN2C(=S)NC[C@@H]2Cc2ccccc2)cc(C(F)(F)F)c1	8	48*	-10	-1	-7	-33
c1ccc(-n2nc3c(ccc4cnnc43)[nH]2)cc1	27	0	2	144*	2	-77
COc1ccc(/C=C2\CCn3c2nc2ccccc2c3=O)cc1OC	9	-2	-6	-1	·	-42
CCN(CC)S(=O)(=O)c1ccc(C(=O)Nc2nnc(NC(=S)Nc3ccccc3)s2)cc1	41*	10	-11	0	0	-23
COc1ccc(NC(=O)/C(Cl)=C(/Cl)S(=O)(=O)Cc2ccccc2)cn1	-1	0	-30	0	94*	7
Cc1c(OCC(=O)N[C@@H](CSCc2ccccc2)C(=O)O)ccc2c3c(c(=O)oc12)CCC3	8	0	3	2	-1	-38
CCC[C@H]1[C@@H](NC(=O)c2cccc(C(F)(F)F)c2)CC[C@@]23CCCN2C(=O)CCC[C@@H]13	·	·	·	·	-5	·
COc1ccc(C(=O)N/C(=C\c2cn(C)c3ccccc23)C(=O)N2CCOCC2)cc1	32*	0	1	2	6	3
Cc1ccc(S(=O)(=O)N2CCOCC2)cc1NC(=O)CN1C(=O)NC(C)(c2ccc(Cl)cc2Cl)C1=O (stereo unspecified)	10	-1	·	-2	5	-6
COc1cccc(C(=O)N2CCC[C@@H]2C(=O)N2CCC[C@H]2C(=O)NCc2ccccc2)c1	·	·	·	·	4	·
CCOc1ccc(NC(=O)c2ccc(NC(=O)c3cn4c5c(c(N6CCN(C)CC6)c(F)cc5c3=O)OCC4C)cc2)cc1 (stereo unspecified)	2	-2	-5	8	7	-8
COc1ccc(S(=O)(=O)c2c(N)n(Cc3ccco3)c3nc4ccccc4nc23)cc1	15	2	8	51*	3	5
CCS(=O)(=O)c1nc(S(=O)(=O)c2ccc(C)cc2)c(N2CCCC2)s1	34*	1	0	0	-4	-17
CCOCC(=O)Nc1cc(-c2cn3cccnc3n2)ccc1C	14	2	-6	+	·	-15
COC(=O)Cn1nc(-c2ccccc2)c2cccc(C(F)(F)F)c21	·	·	·	·	-1	·
CCOC(=O)c1c(-c2ccc(F)cc2)csc1NC(=O)c1c(-c2ccccc2)noc1C	13	32*	6	-1	1	-28
Cc1ccc(-c2nc3ccc([N+](=O)[O-])cc3[nH]2)cc1	14	111*	7	-4	-6	-20
CCOc1ccc(/C=N/NC(=O)c2nnn(-c3nonc3N)c2COc2ccc(F)cc2)cc1	13	-1	11	1	-3	-19
CCCn1c(NC(=O)c2ccccc2)nc(Cc2ccccc2)c1-c1ccc(OC)cc1	·	·	·	·	4	·
CCCCC(=O)Nc1nc(-c2ccc(S(=O)(=O)N3CCOCC3)cc2)cs1	-1	0	-8	36*	0	-14
COc1cc2nc(C3CCC3)n(NC(=O)C3CCCC(OC)C3)c(=O)c2cc1OC (stereo unspecified)	-8	-1	-12	0	0	-15
CC(C)N1CCCCC(NC(=O)c2ccc(Cl)cc2Cl)C1=O (stereo unspecified)	·	·	·	·	-9	·
SMILES	GDH-TPI counter	PfHsp40 yeast	BJeLR lethal	Mtb FBA inh	PrPC surface inh	PrP UTR inh
Cc1ccnc2c1ccc1c(C)ccnc12	4	82*	·	1	·	55*
CC(C)(C)OC(=O)COc1cc(O)c2c(=O)cc(-c3ccccc3)oc2c1	6	8	14	5	-6	-1
Cc1c(Cl)c([N+](=O)[O-])nn1Cc1ccc(C(=O)N/N=C\c2ccccn2)o1	15	-1	·	2	-1	-11
O=C(N/N=C/c1c[nH]c2ccccc12)c1sc2ccccc2c1Cl	15	?	17	4	-1	-30
O=C(CCc1ccccc1)NNC(=S)NC(=O)c1ccccc1	17	314*	-1	1	2	-20
O=C(O)c1ccc(/C=C/c2nc3ccccc3c(=O)n2-c2ccc(Br)cc2)cc1	39*	?	-4	-4	3	-21
Cc1ccc2cc3cc(C(=O)NCCC(C)C)oc3nc2c1	28	0	-3	22	-6	-14
CN(C(=O)/C=C/c1ccco1)c1ccccc1C(=O)O	32*	1	7	5	0	-11
O=S(=O)(Nc1ccccc1C(F)(F)F)c1ccc(-c2ccccn2)s1	12	28*	0	1	1	-22
